Compound activity (PubChem)
CHX counter: counter-screen for Shiga toxin inhibitors: cycloheximide protein synthesis inhibition; cell reporter, cycloheximide protein synthesis inhibition counterscreen; max response, %; 300,000 compounds, 12% hits; AID 2314; in the data active = max response mostly above about 13%, no sharp cut-off; inactive = mostly below about 14%; also: read at 38.3 µM for the half of the compounds with a filed dose; 0% is about no effect
Sm TGR block: blocks Schistosoma mansoni thioredoxin glutathione reductase | Q962Y6 | purified TGR, DTNB reduction, TNB absorbance 405 nm | Potency, µM (doses to about 114 µM), inactives show at the top dose activity change, negative = inhibition, actives largely listed as inhibitors | 360,000 compounds, 3% hits; also: potency is read from the fitted curve at half-maximal effect; % is scaled to controls: 0 for no effect and ±100 for the full control effect; nearly all actives have a fitted effect of over 60% in size
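Kinetic colorimetric format: TGR-catalysed, NADPH-driven DTNB reduction monitored via TNB absorbance. Enzyme dispensed at 20 nM; compound exposure 15 min at room temperature before reaction start.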
FBPA Giardia inh: blocks Giardia fructose-bisphosphate aldolase activity | AID 2451 | Potency, µM (top dose mostly 59.6 µM), for the others: at the top dose activity, negative = inhibition, most hits filed as inhibitors | 290,000 compounds, 0.71% hits | purified Giardia FBPA; also: potency is read from the fitted curve at half-maximal effect; % is scaled to controls: 0 for no effect and ±100 for the full control effect; nearly all actives have a fitted effect of over 55% in size
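40 nM FBPA preincubated 10 min at RT with compound (up to 57.5 uM final), then substrate plus GAPDH/TPI/NAD/arsenate coupling and diaphorase/resazurin added. Fluorescence read after 20 min at RT, 525/598 nm.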
Tb PYK inh: blocks Trypanosoma brucei pyruvate kinase; TbPYK enzyme, Kinase-Glo Plus ATP luminescence, 45 min; Potency, µM (top dose mostly 76.8 µM), inactives show at the top dose activity, negative = inhibition, usual class: inhibitors; 410,000 compounds, 0.12% hits; AID 624173; also: potency is read from the fitted curve at half-maximal effect; % is scaled to controls: 0 for no effect and ±100 for the full control effect; nearly all actives have a fitted effect of over 50% in size
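Luminescent Kinase-Glo Plus end-point after 45 min room-temperature reaction of T. brucei pyruvate kinase started with 130 uM ADP (final). Buffer TEA 50 mM pH 7.2 with KCl, MgCl2, BSA, Tween-20; titration-based qHTS with fitted concentration-effect curves.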
LmPK inh: blocks Leishmania mexicana pyruvate kinase activity; AID 1721; Potency, µM (titrated, usually from 57.5 µM), for the others: at the highest dose activity change, negative = inhibition, most hits filed as inhibitors; purified LmPK, Kinase-Glo ATP luminescence, 1 h; 290,000 compounds, 0.37% hits; also: potency is read from the fitted curve at half-maximal effect; % is scaled to controls: 0 for no effect and ±100 for the full control effect
Target sequence (Q27686 whole entry, looked up): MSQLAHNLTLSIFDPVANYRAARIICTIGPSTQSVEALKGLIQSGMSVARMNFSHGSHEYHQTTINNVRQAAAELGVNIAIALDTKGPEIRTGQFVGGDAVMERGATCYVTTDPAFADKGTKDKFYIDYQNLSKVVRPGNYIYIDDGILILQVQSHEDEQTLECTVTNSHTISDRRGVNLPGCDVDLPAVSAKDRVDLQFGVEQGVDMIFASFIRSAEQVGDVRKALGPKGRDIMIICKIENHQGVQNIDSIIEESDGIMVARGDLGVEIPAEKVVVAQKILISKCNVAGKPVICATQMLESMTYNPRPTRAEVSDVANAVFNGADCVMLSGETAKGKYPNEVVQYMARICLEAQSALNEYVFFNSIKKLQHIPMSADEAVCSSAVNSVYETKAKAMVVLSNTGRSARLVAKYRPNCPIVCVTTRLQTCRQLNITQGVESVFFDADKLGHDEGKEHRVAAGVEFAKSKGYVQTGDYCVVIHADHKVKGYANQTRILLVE
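Kinase-Glo luminescence read after 1 h RT reaction of 0.1 nM LmPK with 0.5 mM PEP and 0.1 mM ADP. Activity scaled between uninhibited and enzyme-free controls.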
Shiga inhibitor: Shiga toxin inhibition. AID 2315. inhibition, % at 38.7 µM. 290,000 compounds, 9.2% hits. Vero cells, Shiga toxin protein synthesis inhibition reporter; in the data active = inhibition mostly above about 28%, no sharp cut-off; inactive = mostly below about 43%; also: 0% is about no effect
* hit, by the source's call; i = inactive; ? = inconclusive; . = not tested or not shown; + = active, no number; [ ] = remark or other dose. This is one part of a sample in which hits are shown more often than they occur. Unless noted, calls follow the shape of the dose curve; as a rule, active = well fitted curve in the direction sought with a large enough effect; inconclusive = small, poorly fitted or top-dose-only effect, or another doubt; inactive = no such curve, though single readings can be large; an effect the other way counts as inactive or inconclusive.

SMILES	CHX counter	Sm TGR block	FBPA Giardia inh	Tb PYK inh	LmPK inh	Shiga inhibitor
Cc1cccc(NC(=O)CSCC(=O)Nc2ccccc2C(=O)NC2CC2)c1	.	3.0%	.	-3.2%	.	.
CCCN(C(=O)c1cc2c(s1)-c1ccccc1SC2)c1ccccc1F	.	-2.0%	.	4.5%	.	.
CC(C)(C)c1cc(NC(=O)Nc2ccc(Br)cc2Cl)no1	15.8*	-7.0%	-7.5%	-0.9%	0.5%	61.2*
CCOC(=O)C1(CCc2ccccc2)CCN(C(=O)CCc2cnccn2)CC1	23.9*	20.7%	2.1%	-6.8%	-2.3%	55.0*
O=c1c2c3c(sc2ncn1/N=C/c1cccnc1)CCCC3	25.8*	7.4%	5.7%	4.4%	-0.5%	100.2*
O=c1c(-c2ccccc2)nc(-c2ccccc2)cn1O	21.3*	0.0%	-10.5%	2.3%	-6.4%	19.3
Cc1ccccc1C(=O)OCc1cc(=O)n2nc(C3CC3)sc2n1	.	5.2%	.	1.2%	.	.
Nc1nc(C2C(=O)CCCC2=O)cs1	-3.6	2.3%	-28.4%	-7.0%	-2.5%	-6.4
Cc1cc(S(=O)(=O)NCCc2csc(-c3cccc(F)c3)n2)ccc1F	.	-1.9%	.	-5.7%	.	.
COc1cc(/C=N/Nc2ccc(F)cc2F)cc(OC)c1O	13.4	25.1µM*	?	?	-1.3%	-27.0
COc1cc(OC)c(OC)cc1CNCc1ccc2c(c1)OCO2	6.3	44.7µM*	?	17.8%	-10.5%	9.5
Cc1ccccc1CN1C(=O)c2ccccc2Sc2ccc(C(=O)NC3CCCCC3)cc21	.	10.7%	.	-3.5%	.	.
CCN1C(=S)SC(=O)C1=C1C=C(C)N(CCO)C(C)=C1	70.6*	62.2%[11.4 µM]	-23.8%	5.6%	4.7%	125.0*
COCCCNC(=S)NNC(=S)Nc1cccc(Cl)c1	28.1*	22.3%	19.6%	-14.6%	2.7%	90.1*
COc1ccc(OC)c(-c2ccc(C(=O)O)o2)c1	15.8	.	22.7%[89.2 µM]	.	.	i
COc1cc2c(cc1OC)C(C)N(CC(=O)Nc1ccc(S(=O)(=O)N3CCCC3)cc1)CC2 (configuration not stated)	-2.1	35.5µM*	.	7.6%	7.7%	10.9
C=CCN=C1N[C@@H](c2cccc(C(F)(F)F)c2)C(C(=O)OC)=C(C)N1CC	-3.1	-33.2%	15.8µM*	-10.7%	-7.5%	12.9
CC(C)(C)c1ccc(NC(=O)CCNC(=O)c2ccco2)cc1	18.6*	3.5%	-8.6%	-2.0%	10.2%	33.5
Cc1ccc(-n2ncc(C(=O)NCCCN3CCCCC3)c2C2CCN(C(=O)OC(C)(C)C)CC2)cc1	.	-9.3%	.	1.2%[15.4 µM]	.	.
CCOC(=O)COc1ccc(F)cc1C(=O)c1ccn2nc(-c3ccc(Cl)cc3)cc2n1	.	-1.4%	.	2.5%	.	.
COc1ccccc1NC(=O)CSc1sc2c(O)cc(=O)[nH]c2c1C#N	-4.1	14.1µM*	-19.2%	-12.8%	-2.5%	1.1
CCCOc1ccc(C2C(=O)N(C3CCCCC3)CC(=O)N2CCc2ccccc2)cc1OC (configuration not stated)	.	5.4%	.	-0.7%	.	.
Cc1c(C(=O)Nc2ccc(F)c(C(F)(F)F)c2)sc2nc(-c3ccccc3)cn12	.	0.3%	.	-2.3%	.	.
CCn1cc(C2=NC(C(C)C)CO2)c2ccccc21 (configuration not stated)	-1.6	4.0%	-2.4%	0.9%	0.6%	1.4
O=CN1CCN(C(=O)c2cc3cc(Cl)ccc3[nH]2)CC1	-0.8	-8.3%	-1.4%	4.9%	6.1%	.
SMILES	CHX counter	Sm TGR block	FBPA Giardia inh	Tb PYK inh	LmPK inh	Shiga inhibitor
O=C(N/N=C/c1ccccc1)c1ccc2c(c1)OCO2	24.7	8.9%	-6.2%	-1.6%	-8.1%	23.7
O=C(Nc1nc(-c2ccc(S(=O)(=O)N3CCCC3)cc2)cs1)c1ccco1	5.2*	3.0%	-4.4%	-6.7%	6.0%	21.8*
CCCC/C=C/[C@@H](c1ccccc1)C1COC(=O)CC1O (some centres not stated)	2.0	.	2.3%	.	.	3.0
CCC(=O)Oc1ccc(C/C(=N\O)c2ccc(O)cc2O)o1	9.1	7.94µM*	0.5%	-12.2%	9.3%	6.6
O=C(N/N=C/c1cccnc1)c1ccc2c(c1)OCCO2	41.6*	2.3%	-2.3%	5.7%	-9.1%	42.3*
CCN(CC)c1ccc(/C=N/Nc2nc3ccccc3[nH]2)cc1	37.4*	?	?	-1.6%	1.8%	109.9*
O=[N+]([O-])c1ccc(Nc2ccccc2)cc1	15.8*	-4.7%	-13.6%	-0.7%	-5.4%	25.8
COc1ccccc1N=c1oc2cc(O)ccc2cc1C(=O)NCC1CCCO1 (configuration not stated)	17.4*	-1.8%	1.5%	7.3%	2.8%	11.7
O=C(NCCCO)c1ccc(CSc2nc3ccccc3[nH]2)cc1	10.7*	7.8%	0.8%	-7.9%	-5.1%	31.1
COCCn1c(C)cc(O)c(C(c2ccccc2)N2CCCCC2)c1=O (configuration not stated)	.	-3.2%	.	0.8%	.	.
O=C(Nc1nc(=O)c2ccccc2s1)c1ccc(F)cc1	14.6*	-1.9%	?	-10.1%	-10.3%	49.8*
Cc1ccccc1OCC(=O)Nc1ccccc1OCc1cc(=O)n2ccccc2n1	.	6.8%	.	2.2%	.	.
Cc1cc(NC(=O)c2cc3ccccc3o2)ccc1NC(=O)c1ccccc1	12.7*	8.9%	-9.3%	-8.4%	2.9%	52.6
O=C1c2cccc3c(O)ccc(c23)C(=O)N1c1ccc(Cl)cc1	105.1*	25.1µM*	?	-6.5%	-1.1%	+
CCOC(=O)c1ccc(N/C=C2/CCCC(C)C2=O)cc1 (configuration not stated)	57.3*	-26.3%	-5.4%	5.2%	-5.3%	51.9*
COc1cccc(-c2nc(-c3ccc(NC(=O)c4cccs4)cc3)no2)c1	55.6*	-0.8%	2.2%	-3.0%	-2.7%	64.5*
O=C(COC(=O)Cc1ccccc1)Nc1ccc(SC(F)F)cc1	11.4	-3.1%	-5.6%	-2.1%	-1.6%	8.0
Cc1cc(NC(=O)CCc2ccccc2)c([N+](=O)[O-])cc1C	35.8*	-7.3%	-6.7%	-1.6%	2.7%	-2.2
O=C(CN1C(=O)COc2ccc(S(=O)(=O)NC3CCCC3)cc21)NCc1ccccc1Cl	.	0.8%	.	2.9%	.	.
Cc1ccc(N2C(=O)c3ccccc3NC2c2ccccc2O)cc1 (configuration not stated)	36.0*	-4.2%	7.9%	-2.2%	-3.8%	79.1*
Cc1ccc2cc(-c3noc(C(C)(C)C)n3)c(=O)[nH]c2c1	-1.0	-3.8%	1.0%	-7.3%	-0.1%	1.9
CCCC(=O)Nc1nnc(SCc2cc(=O)n3ccccc3n2)s1	.	0.0%	.	0.0%	.	.
COc1ccc(N2C(=O)CC(N(CCc3ccccc3)C(=O)/C=C/C(=O)O)C2=O)cc1 (configuration not stated)	8.4	?	7.4%	-1.6%	9.5%	-8.1
CC1=C(C)CC2C(C1)C(=O)c1ccc(Br)cc1S2(=O)=O (configuration not stated)	.	-24.5%	.	-3.3%	.	.
